Results taken from the supplement of paper PMC3334620.
Over roughly 33,000 sequences, “E-score (-0.5 to 0.5)” has its median near -0.032; the highest 2% begin near 0.36. The list comes from a sample in which the highest values are over-represented; it also holds similar and randomly drawn sequences.

Target: T1, Sko1 (UniProt Q02100)
T1 sequence: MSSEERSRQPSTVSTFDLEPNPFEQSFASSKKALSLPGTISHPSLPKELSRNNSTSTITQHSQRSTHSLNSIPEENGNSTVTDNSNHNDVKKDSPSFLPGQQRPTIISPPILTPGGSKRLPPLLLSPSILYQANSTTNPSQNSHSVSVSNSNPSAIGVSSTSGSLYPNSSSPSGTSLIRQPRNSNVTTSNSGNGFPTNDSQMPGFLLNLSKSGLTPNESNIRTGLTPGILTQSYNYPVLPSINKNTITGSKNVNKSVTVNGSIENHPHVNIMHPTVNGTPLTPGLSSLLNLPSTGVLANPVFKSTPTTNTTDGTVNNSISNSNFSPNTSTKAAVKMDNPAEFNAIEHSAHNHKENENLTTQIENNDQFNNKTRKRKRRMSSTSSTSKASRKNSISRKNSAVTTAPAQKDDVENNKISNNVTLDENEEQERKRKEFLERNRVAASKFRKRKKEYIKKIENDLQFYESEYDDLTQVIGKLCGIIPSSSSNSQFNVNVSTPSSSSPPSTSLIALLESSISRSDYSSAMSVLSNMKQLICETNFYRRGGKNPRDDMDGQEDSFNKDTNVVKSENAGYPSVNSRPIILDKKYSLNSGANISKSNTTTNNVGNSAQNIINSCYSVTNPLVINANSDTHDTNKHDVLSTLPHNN
Assay: PBM E-score (8-mer binding enrichment) (E-score (-0.5 to 0.5)); higher = stronger / more preferred TF binding
Settings: protein concentration: 200 nM; construct: GST-full length
Summary of the method: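 Using PURExpress in vitro transcription/translation, GST-tagged yeast transcription factors were made in full-length or DNA-binding-domain form. These were applied at about 100-200 nM to double-stranded universal all-10-mer Agilent arrays, and bound protein was detected with fluorescent anti-GST. Scans were normalised with masliner before the Universal PBM Analysis Suite assigned E-scores to ungapped eight-base words pooled with their reverse complements.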

Row | Sequence | PBM E-score
1 | TGACATAA | 0.424
2 | ACTGGTTA | 0.0712
3 | TCGCGTCA | 0.408
4 | CGAAGGGC | -0.104
5 | CCCCAGCA | -0.157
6 | CCGTGTGA | -0.0471
7 | CAATAGCA | -0.132
8 | ACGTAGAG | 0.387
9 | CACGCTTA | 0.116
10 | CATGACAC | 0.258
11 | CCGCAACA | 0.165
12 | ATACGAAA | 0.346
13 | ATTCGTAA | 0.433
14 | CGTTACGC | 0.362
15 | ATAATGAT | 0.278
16 | ATGTCGTC | 0.365
17 | CACGCACA | 0.222
18 | AGGTGAGG | -0.192
19 | ACTTAGTG | 0.00172
20 | ATTACGCC | 0.338
21 | ACTTGAAA | 0.0359
22 | AGGAGATC | -0.214
23 | CCCACGCA | 0.109
24 | CGTAGTAG | 0.309
25 | ACGTACGG | 0.38

Row | Sequence | PBM E-score
26 | AGCGCTGC | -0.167
27 | AGTAATAC | 0.0785
28 | CCGTCACC | 0.101
29 | CATCATCG | 0.347
30 | ACCGTAAG | 0.123
31 | CTTCCTTC | -0.284
32 | AGATGACA | 0.256
33 | TCCGTCGA | -0.0164
34 | AGAAACTG | 0.0191
35 | AGTGACCA | -0.178
36 | AAGTATCG | -0.0131
37 | GTAATGAC | 0.399
38 | AGTCGTCC | -0.114
39 | GGAACTAA | -0.0195
40 | AAATCAGG | 0.0636
41 | GGGCGCTA | -0.0254
42 | CACGTCAG | 0.462
43 | CGTAACAG | 0.374
44 | AAGTAGAT | -0.00622
45 | AAGACGTC | 0.419
46 | CTCGTCTC | -0.19
47 | ATACGTAA | 0.491
48 | CATACGTC | 0.466
49 | AGTATTAC | 0.331
50 | ACCTTGTG | -0.0718

Row | Sequence | PBM E-score
51 | AAAGTCTT | 0.0148
52 | CCGTTTAA | -0.0451
53 | TTACAGAA | -0.0258
54 | ACGCGGCT | 0.124
55 | GTCGAGAA | 0.107
56 | GAACGTGA | 0.175
57 | AGACAGTG | -0.112
58 | CAACGTCG | 0.222
59 | ATGTCACG | 0.325
60 | AACCGTAA | 0.0957
61 | ACGTAGTC | 0.425
62 | ATCCATGG | -0.237
63 | AGCGTTAT | 0.0494
64 | AGACGTGC | 0.241
65 | AGGTGTTC | -0.0318
66 | GCGTATAA | 0.271
67 | AACACAAA | 0.0722
68 | AGTCACGA | 0.103
69 | AACAGGGT | -0.192
70 | GTTTAAGA | -0.0752
71 | ACGCAAGG | 0.316
72 | CCGCTGTC | -0.153
73 | ATACGCGC | 0.188
74 | AGGTCACC | -0.128
75 | ACTGCAAC | -0.0632

Row | Sequence | PBM E-score
76 | CTACGTAG | 0.449
77 | ACGTGTGG | 0.395
78 | ACATACGC | 0.28
79 | AAGATGTA | 0.206
80 | TATACGAA | 0.301
81 | CCCGCAAA | -0.0244
82 | ACTCCTGA | -0.0495
83 | TGGTCACA | 0.0263
84 | AGTACTCG | 0.0859
85 | CCCGTCAG | -0.214
86 | GCACAGGC | -0.115
87 | ATCGTCAC | 0.385
88 | ACGTCGTA | 0.399
89 | ATCGCTAG | -0.0122
90 | ATTACGCG | 0.431
91 | ACTACGGA | -0.036
92 | TGGCGGAA | -0.102
93 | TACACGAA | 0.251
94 | ACATATGT | 0.29
95 | CCTAATCC | -0.11
96 | TGCGTACA | 0.36
97 | AAGACGAC | 0.0714
98 | GAAGGTAA | 0.0069
99 | ACGCCAAA | 0.0451
100 | CATCATAG | 0.361

Row | Sequence | PBM E-score
101 | GCGCAACC | -0.162
102 | TAGAGCGA | -0.114
103 | GCGTCCAC | -0.0966
104 | ACCGTCAG | -0.0341
105 | AAAGGTAT | 0.0611
106 | CTTATGAA | -0.0245
107 | CATCCCTA | -0.124
108 | ATATAGAG | -0.151
109 | AGACTACG | 0.136
110 | ACACTACT | -0.0134
111 | AGAGCACC | -0.328
112 | CCCGTAAA | -0.102
113 | GCGTAATA | 0.421
114 | AAGTACCG | -0.032
115 | AGCCGGAG | 0.0107
116 | CTCACGTA | 0.356
117 | GACTCTGA | -0.104
118 | ATGATGTC | 0.446
119 | CGCGTAAA | 0.311
120 | CCATCATC | 0.0168
121 | ATGACACC | 0.26
122 | TCCCGTAA | 0.11
123 | ACTCGAAA | 0.0248
124 | ACGATAGT | 0.295
125 | CCGTATGA | 0.135

Row | Sequence | PBM E-score
126 | CATTGTTA | 0.108
127 | GCGTACGA | 0.238
128 | ATTGTGCA | 0.076
129 | AACTCCAG | -0.205
130 | AGTACGAA | 0.312
131 | ACTACGCC | -0.00632
132 | CCATGACG | 0.475
133 | TAGAGCCA | -0.278
134 | AAAACCAG | -0.0997
135 | AATCCTGG | -0.199
136 | GGTGGCAA | -0.169
137 | CTTGCTTC | 0.0228
138 | AGAGGGTA | -0.035
139 | ACCTATCT | -0.0547
140 | ACGTATGA | 0.473
141 | ACTTAGAG | -0.0119
142 | AGCGTCAG | 0.154
143 | AGAATCCC | -0.0186
144 | TCAAGTGA | 0.087
145 | GACCTGGC | -0.297
146 | AGTAATGA | 0.247
147 | ACGCCGTC | 0.192
148 | ATGTATAC | 0.247
149 | CGTAACGC | 0.34
150 | CCGCAATA | 0.0923

Row | Sequence | PBM E-score
151 | ACTCACGC | 0.14
152 | ACTGAAGT | -0.0247
153 | CGTATACA | 0.372
154 | CCGTATCC | -0.133
155 | CCTCATTC | -0.0556
156 | CGCAGATA | -0.00801
157 | ATTGGAGA | 0.0978
158 | GACACGTA | 0.44
159 | ATAGCGGA | -0.0894
160 | TCGTGACA | 0.129
161 | ACGTACGC | 0.453
162 | AATAATCT | 0.125
163 | AGTACGTC | 0.435
164 | ACCGCATC | -0.161
165 | AGACGTTC | 0.125
166 | CATCATGG | 0.132
167 | CACGTTGA | 0.25
168 | CCGTGCGC | -0.067
169 | ACGTATAC | 0.463
170 | AGGTACTG | -0.125
171 | CAACAGTA | -0.0581
172 | GATATGAC | 0.326
